Source: PubChem BioAssay (National Center for Advancing Translational Sciences (NCATS))
JMJD2A Tudor: qHTS Assay for Inhibitors of JMJD2A-Tudor Domain | AlphaScreen JMJD2A-Tudor / H3K4me3 peptide binding | Potency, µM (top dose mostly 114 µM), for inactives: at the top dose activity change, negative = inhibition, usual class: inhibitors | 390,000 tested, 4.4% active | AID 504339, 2011; further: potency means the concentration at half of the fitted maximal effect; on the % scale 0 is the no-effect control and ±100 the full control effect; nearly all actives have a fitted effect of over 50% in size
PI5P4Ka inh: qHTS for Inhibitors of phosphatidylinositol 5-phosphate 4-kinase (PI5P4K) | Phosphatidylinositol 5-phosphate 4-kinase type-2 alpha (Homo sapiens), P48426 | PI5P4Kalpha enzyme, ADP-Glo luminescence, 60 min; active compounds read low | max response, % | 330,000 tested, 1.2% active; active means max response of -50% or lower; inconclusive means between -30% and -50%; inactive means -30% or higher; further: value at the top dose of about 77 µM; on the % scale 0 is the no-effect control and ±100 the full control effect
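qHTS, 1536-well: enzyme/substrate mix, compound by pin tool, 5 microM ATP final; RT 60 min; ADP-Glo reagents 1 (45 min) then 2 (30 min); luminescence.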
HP1b chromo inh: HTS for Inhibitors of HP1-beta Chromodomain Interactions with Methylated Histone Tails. Chromobox protein homolog 1 (Homo sapiens), P83916. AlphaScreen HP1-beta / biotin-H3K9me3 peptide binding. Potency, µM (top dose mostly 114 µM), for the others: at the top dose activity change, negative = inhibition, most hits filed as inhibitors. 390,000 tested, 0.56% active; further: potency means the concentration at half of the fitted maximal effect; nearly all actives have a fitted effect of over 70% in size
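HP1-beta protein (50 nM final) preincubated 30 min at room temperature with biotinylated H3(1-18)K9me3 peptide (50 nM) in PBS pH 7.4, 0.01% Tween-20, then compound added for 30 min. AlphaScreen streptavidin donor/nickel chelate acceptor beads (10 ug/mL final), 30 min dark, luminescence read.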
L3MBTL1 inh: qHTS Assay for the Inhibitors of L3MBTL1; Lethal(3)malignant brain tumor-like protein 1 (Homo sapiens), Q9Y468; AlphaScreen L3MBTL1–H3K9me1 peptide binding; Potency, µM (highest dose often 57.1 µM), for inactives: at the highest dose activity, negative = inhibition, hits mostly inhibitors; 230,000 tested, 0.66% active; AID 485360, 2010; further: potency means the concentration at half of the fitted maximal effect; on the % scale 0 is the no-effect control and ±100 the full control effect; nearly all actives have a fitted effect of over 60% in size
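AlphaScreen proximity signal between nickel-chelate acceptor and streptavidin donor beads (final 10 ug/mL) reports binding of 50 nM L3MBTL1 to 75 nM biotin-H3 K9me1 peptide; complex incubated with compounds 30 min at room temperature; cefsulodin titration as control.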
BAZ2B inh: qHTS Assay for Inhibitors of BAZ2B; Bromodomain adjacent to zinc finger domain protein 2B (Homo sapiens), Q9UIF8; AID 504333, 2011; 360,000 tested, 4.4% active; AlphaScreen BAZ2B-H3K14Ac peptide displacement; Potency, µM (series often up to 114 µM), for the others: top-dose activity change, negative = inhibition, most hits filed as inhibitors; further: potency means the concentration at half of the fitted maximal effect; on the % scale 0 is the no-effect control and ±100 the full control effect; nearly all actives have a fitted effect of over 60% in size
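Compounds, titrated to a top concentration of 110 uM, were incubated 30 min at room temperature with preformed BAZ2B/acetyl-K14 H3 peptide complex (50 nM each). Proximity signal was measured by AlphaScreen after 20 min with beads.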
KDM4E inh: qHTS Assay for Inhibitors of Human Jumonji Domain Containing 2E (JMJD2E); Lysine-specific demethylase 4E (Homo sapiens), B2RXH2; JMJD2E catalytic domain, FDH-coupled NADH fluorescence (FDH is formaldehyde dehydrogenase); Potency, µM (doses to about 57.1 µM), without a hit: at the highest dose activity change, negative = inhibition, hits mostly inhibitors; 230,000 tested, 1.6% active; AID 2147, 2009; active means well fitted inhibition curve with a large enough effect, not every such curve was filed as active; inconclusive means small, poorly fitted or top-dose-only effect, or another doubt; inactive means no such curve, though single readings can be large or run the other way;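 further: potency means the concentration at half of the fitted maximal effect; 0% = wells with enzyme and -100% = buffer wells without enzyme; nearly all actives have a fitted effect of over 50% in size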
* hit, by the source's call; ? = inconclusive; · = not tested or not shown; [ ] = dose if it differs, or a comment. Only some compounds are listed: those with a hit (about 5.7% of all), similar ones and a draw of the others. Unless noted, the call rests on the fitted dose curve; in most records, active means well fitted inhibition curve with a large enough effect; inconclusive means small, poorly fitted or top-dose-only effect; inactive means no such curve, though single readings can be large or run the other way.

SMILES	JMJD2A Tudor	PI5P4Ka inh	HP1b chromo inh	L3MBTL1 inh	BAZ2B inh	KDM4E inh
Cc1ccc(-c2csc(=Nc3ccccc3)n2CCCO)cc1	35µM*	·	?	·	45µM*	·
CC(O)/C=C/c1cccc[n+]1C (stereo unspecified)	40µM*	·	19%	-9%	4%	7.9µM*
CCSC1=NSC2=NC(=O)/C(=C\c3coc4ccccc4c3=O)C(=N)N12	10%	-59*	70%	4%	?	?
CCn1c(CC(=O)Nc2ccc(F)cc2)nnc1SCC(=O)NC1CCCC1	-8%	1	2%	·	5%	·
Cc1ccc(-n2c(CSc3nc(C)cc(C)n3)n[nH]c2=S)cc1	25µM*	-3	25%	4%	-1%	-6%
COc1ccc(Oc2ccc(/C=C/C(=O)c3ccc(O)cc3)cc2[N+](=O)[O-])cc1	?	-8	-24%	-5%	?	-16%
COc1cccc(CN2CCN(S(=O)(=O)c3ccc(NC(C)=O)cc3)CC2)c1OC	2.5µM*	-6	?	5%	-16%	-6%
CCCCc1cc(=O)oc2cc(C)c3c(C)coc3c12	50%	·	42%	·	-14%	·
CS(=O)(=O)C1=NSC2=NC(=O)/C(=C\c3ccc(OS(=O)(=O)c4ccccc4)cc3)C(=N)N21	?	-62*	-10%	·	50µM*	·
Cc1cc(N=Cc2c(O)ccc3ccccc23)no1	28µM*	·	-10%	-6%	6%	-20%
O=c1c(-c2n[nH]c(=S)n2-c2ccccc2)cccn1Cc1cccc(Cl)c1	28µM*	-12	11%	20%	-17%	-8%
O=c1[nH]c(=O)c2[nH]c(=O)n(-c3ccccc3)c2[nH]1	-6%	-57*	2%	·	·	·
O=C(O)C1CC(C2CCCCN2)CN2CCCCC12 (stereo unspecified)	·	·	·	·	·	-1%
O=C1C2C3C=CC(C3)C2C(=O)N1CNc1ccc(O)cc1 (stereo unspecified)	·	·	·	?	45µM*	?
Cc1[nH][nH]c(=O)c1C(c1ccc(-c2ccc(C(=O)O)cc2)o1)c1c(C)[nH][nH]c1=O	-32%	?	?	?	56µM*	?
COc1ccc(C(c2nnnn2C(C)(C)C)N2CCN(c3nc4ccccc4s3)CC2)cc1OC (stereo unspecified)	14%[11.4 µM]	3	-11%	-5%	79µM*	-3%
COc1ccc(NS(=O)(=O)c2ccc(NN=Cc3ccc(C(=O)O)cc3)c([N+](=O)[O-])c2)cc1	·	·	·	-13%	·	·
CCCCSCCCNC(=O)c1cn(CC)c2ccc(S(=O)(=O)N3CCCCCC3)cc2c1=O	-27%	·	27%	·	·	·
O=C(COc1ccc2oc(-c3ccco3)cc(=O)c2c1)N1CCCCC1	-2%[11.4 µM]	-15	?	3%[11.4 µM]	50µM*	?
C/C(=C\C(=O)c1sccc1Cl)N(C)C	-2%	-5	18%	30%	?	-11%
Cc1ccc(-c2cc(C(=O)N(Cc3ccccc3)Cc3ccco3)no2)cc1F	-3%	·	32%	·	50µM*	·
Cc1ccc(S(=O)(=O)NCC(c2ccc(N(C)C)cc2)N2CCOCC2)cc1 (stereo unspecified)	?	·	-23%	·	-35%	·
COc1cc2c(cc1NCc1ccc3c(c1)OCO3)oc1ccccc12	?	11	?	?	32µM*	?
Cc1oc(-c2ccc(C(=O)NC(C)c3ccccc3)cc2)nc1CS(=O)(=O)c1ccccc1 (stereo unspecified)	-18%	·	19%	·	-13%	·
COc1cc(/C=C2/C(=N)N3N=C(C)SC3=NC2=O)ccc1OS(=O)(=O)c1ccc(C)cc1	-8%	-18	11%	·	-2%	·
SMILES	JMJD2A Tudor	PI5P4Ka inh	HP1b chromo inh	L3MBTL1 inh	BAZ2B inh	KDM4E inh
N=C(N)Sc1nc(N2CCCCC2)nc(N2CCCCC2)n1	-14%	4	30%	10%	79µM*	-3%
CCOc1cc(/C=N/Nc2nnc(C)n2N)ccc1O	-15%	-1	18%	·	?	·
CC(=O)/C(=N\Nc1ccccc1Cl)Sc1nnc(-c2ccccc2)n1-c1ccccc1	-29%	-4	51%	-14%	-33%	-14%
Cc1nn(-c2ccc3nncn3n2)c(C)c1CCC(=O)Nc1ccc(OC(F)(F)F)cc1	-4%	·	24%[57 µM]	·	4%	·
CCOc1ccc(Nc2nc(N)c(C(=O)c3ccccc3Cl)s2)cc1	45µM*	·	?	·	?	·
O=c1[nH]c(CN2CCOCC2)nc2ccccc12	1%	4	19%	10%	·	-1%
O=C(O)c1cnn2cc(-c3[nH]ncc3[N+](=O)[O-])cnc12	22µM*	-24	4%	-1%	?	-5%
O=C1C=CC(=O)N1c1cccc(-c2ccccc2)c1	50µM*	?	32µM*	-16%	12%	-1%
Cc1cccc(-c2nn(-c3ccccc3)cc2CNCCO)c1	10µM*	·	?	·	·	·
Cc1cccc(-n2cnc3cc(C(=O)NC4CCCCCC4)ccc32)c1	-35%	·	44%	·	-14%	·
Cc1ccccc1S(=O)(=O)Cc1ccc(C(=O)NCc2ccco2)o1	16µM*	-22	-8%	·	-11%	·
O=C(O)c1ccccc1C(=O)N1CCN(Cc2ccc3c(c2)OCO3)CC1	-10%	7	18%	·	-2%	·
CCc1ccccc1OC[C@@H](O)CN[C@H]1CCCc2ccccc21	40µM*	21	9%	7%	?	-6%
Cc1ccc(NC(=S)N(Cc2ccc(Br)cc2)Cc2ccc(C(=O)O)cc2)cc1C	-27%	15	-19%	·	-28%	0%
CN(C(=O)COC(=O)CSc1cc(Cl)ccc1Cl)c1c(N)n(Cc2ccccc2)c(=O)[nH]c1=O	-16%	6	3%	-8%	7%	·
COc1cc(C2c3c(oc4ccccc4c3=O)C(=O)N2c2nncs2)cc(OC)c1OC (stereo unspecified)	-3%	·	21%	·	0%	·
CCCCn1c(SCC(=O)N2CCCC2)nnc1-c1ccccc1	8%	0	27%	·	-3%	4%
Cc1ccc(-n2c(=O)[nH]c3sc4c(c3c2=O)CCCC4)cc1	-25%	·	36%	·	-15%	·
CCOC(=O)C1=C(C)N=c2s/c(=C3/C(=O)Nc4ccccc43)c(=O)n2C1c1ccc(C)cc1 (stereo unspecified)	?	0	12%	-28%	?	6%
Cc1cc(C)c2nc(N3CCCC(C(=O)NCc4ccccc4F)C3)sc2c1 (stereo unspecified)	5%	·	27%	·	-2%	·
